The full data set covers some 8,800 targets. This sample favours those with a hit. About 0.5% of all pairs of compound and target were hits. A number with no mark means an inactive call.
Assays:
Assay in all cases: log2 fold change, soluble protein after heating vs DMSO (PISA); higher = thermal stabilisation; K562 lysate, 10 uM; active = over 0.2 and 3.5 SD of the protein, either way, in both replicates (recomputed)
erlotinib = compound: C#Cc1cccc(Nc2ncnc3cc(OCCOC)c(OCCOC)cc23)c1 [erlotinib]
Outline: (§1)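 Quantification was by TMTpro 16plex LC-MS/MS with equalised channel sums, applied to the supernatant after 21,000xg for 90 min. Samples were crude K562 extract at 1 mg/mL protein in PBS pH 7.4 with 1 mM MgCl2, treated with 10 μM compound for 30 min, heated for 3 min across 48°C-58°C, pooled and brought to 0.5% NP-40 at 4°C. Values are log-two fold changes in thermal stability relative to solvent controls, from duplicates.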

[1] = compound: C/C(=N\NC(=O)C1=CC(=CC=C1)S(=O)(=O)N2CCOCC2)/C3=C(C=CC(=C3)Cl)O
Outline: as §1

[2] = compound: C1=CC(=CC=C1C2=NC3=C(N2)C=C(C=C3)C(=O)N)OC4=CC=C(C=C4)Cl
Outline: as §1

[3] = compound: C1=CC2=C(C=CC(=C2)/C=C\3/C(=O)NC(=NCC4=CC=CS4)S3)N=C1
Outline: as §1

[4] = compound: C1=CC2=NC=CN=C2C=C1/C=C/3\C(=O)NC(=O)S3
Outline: as §1

[5] = compound: C1=CC=C(C=C1)C2=NC(=C(N2)C3=CC=NC=C3)C4=CC(=C(C=C4)Cl)O
Outline: as §1

[6] = compound: C1=CC=C2C(=C1)C3=NNC4=CC=CC(=C43)C2=O
Outline: as §1

[7] = compound: C1CCN(C1)C(=O)NC2=CC=CC(=C2)NC3=NC=C(C(=N3)NCCC4=CN=CN4)Br
Outline: as §1

[8] = compound: C1CN(CCC1(CC2=CC=C(C=C2)Cl)N)C3=NC=NC4=C3C=CN4
Outline: as §1

IRAK-1-4 Inhibitor I = compound: C1COCCN1CCN2C3=CC=CC=C3N=C2NC(=O)C4=CC(=CC=C4)[N+](=O)[O-] [IRAK-1-4 Inhibitor I]
Outline: as §1

ibrutinib = compound: C=CC(=O)N1CCC[C@@H](n2nc(-c3ccc(Oc4ccccc4)cc3)c3c(N)ncnc32)C1 [ibrutinib]
Outline: as §1

[9] = compound: CC(=O)c1cnc2ccc(-c3cc(Cl)c(O)c(Cl)c3)nc2c1N[C@H]1CC[C@H](CN(C)C)CC1
Outline: as §1

ralimetinib = compound: CC(C)(C)Cn1c(N)nc2ccc(-c3[nH]c(C(C)(C)C)nc3-c3ccc(F)cc3)nc21 [ralimetinib]
Outline: as §1

[10] = compound: CC(C)(O)CC(=O)NCCn1ccc2ncnc(Nc3ccc(Oc4cccc(C(F)(F)F)c4)c(Cl)c3)c21
Outline: as §1

[11] = compound: CC(C)C1=C2N=C(C=C(N2N=C1)NCC3=CC=CC=C3)NCCCCCCN
Outline: as §1

[12] = compound: CC1=C(C(CC(=O)N1)C2=CC=C(C=C2)C(F)(F)F)C(=O)NC3=C(C=C4C(=C3)C=NN4)F
Outline: as §1

[13] = compound: CC1=C(C2=C(C=C1)C(=O)C3=CC=CC=C3N2CCCN)C
Outline: as §1

[14] = compound: CC1=C(C=C(C=C1)NC(=O)C2=CC(=CC=C2)C(C)(C)C#N)NC3=CC4=C(C=C3)N=CN(C4=O)C
Outline: as §1

[15] = compound: CC1=C(C=C(C=C1)NC(=O)C2=CC(=CC=C2)N(C)C)NC(=O)C3=CC=C(C=C3)O
Outline: as §1

[16] = compound: CC1=CC=C(C=C1)SC2=C3C=C(SC3=CN=C2)C(=O)N
Outline: as §1

Sequence of UniProt Q15046 (Q15046 whole entry, looked up): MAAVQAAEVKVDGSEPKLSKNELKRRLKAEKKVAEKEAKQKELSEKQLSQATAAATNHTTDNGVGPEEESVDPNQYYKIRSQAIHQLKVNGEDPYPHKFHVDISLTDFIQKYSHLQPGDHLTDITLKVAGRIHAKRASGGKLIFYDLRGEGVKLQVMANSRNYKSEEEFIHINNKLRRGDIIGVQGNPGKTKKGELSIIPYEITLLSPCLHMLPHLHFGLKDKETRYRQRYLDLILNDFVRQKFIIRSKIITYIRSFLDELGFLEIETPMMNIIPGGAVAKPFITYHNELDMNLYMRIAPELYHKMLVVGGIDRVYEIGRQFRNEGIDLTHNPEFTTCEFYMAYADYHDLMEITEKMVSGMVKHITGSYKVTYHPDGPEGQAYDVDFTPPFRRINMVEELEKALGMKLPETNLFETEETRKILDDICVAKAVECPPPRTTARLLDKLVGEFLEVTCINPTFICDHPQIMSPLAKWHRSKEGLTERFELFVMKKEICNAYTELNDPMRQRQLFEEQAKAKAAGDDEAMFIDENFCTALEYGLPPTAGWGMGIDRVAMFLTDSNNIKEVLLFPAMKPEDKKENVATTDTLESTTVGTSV
Sequence of UniProt Q9NVH2 (Q9NVH2 whole entry, looked up): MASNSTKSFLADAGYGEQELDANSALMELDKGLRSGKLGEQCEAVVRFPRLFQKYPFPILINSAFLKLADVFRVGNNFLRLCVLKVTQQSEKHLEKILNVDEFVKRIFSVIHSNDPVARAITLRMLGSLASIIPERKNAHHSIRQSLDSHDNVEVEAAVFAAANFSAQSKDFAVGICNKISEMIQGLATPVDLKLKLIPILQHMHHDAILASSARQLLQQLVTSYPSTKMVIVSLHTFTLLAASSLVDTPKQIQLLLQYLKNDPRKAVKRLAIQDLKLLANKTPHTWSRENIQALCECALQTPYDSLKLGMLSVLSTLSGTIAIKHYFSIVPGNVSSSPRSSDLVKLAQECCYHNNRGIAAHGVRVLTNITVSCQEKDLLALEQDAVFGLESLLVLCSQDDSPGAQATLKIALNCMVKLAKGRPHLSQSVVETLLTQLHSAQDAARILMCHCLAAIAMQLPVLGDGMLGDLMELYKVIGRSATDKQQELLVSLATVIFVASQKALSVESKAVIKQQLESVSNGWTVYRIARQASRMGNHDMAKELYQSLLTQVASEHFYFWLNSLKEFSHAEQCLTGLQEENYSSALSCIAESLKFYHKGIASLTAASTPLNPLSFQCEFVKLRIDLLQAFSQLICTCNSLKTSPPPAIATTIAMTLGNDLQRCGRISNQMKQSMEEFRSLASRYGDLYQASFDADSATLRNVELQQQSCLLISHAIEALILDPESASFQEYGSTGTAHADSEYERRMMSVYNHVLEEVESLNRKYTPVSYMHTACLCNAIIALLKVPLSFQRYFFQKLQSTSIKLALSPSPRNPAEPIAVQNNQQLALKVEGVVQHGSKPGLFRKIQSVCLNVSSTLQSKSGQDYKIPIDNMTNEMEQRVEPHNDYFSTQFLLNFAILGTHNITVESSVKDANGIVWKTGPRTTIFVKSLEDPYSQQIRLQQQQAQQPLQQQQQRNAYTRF
Sequence of UniProt P49915 (P49915 whole entry, looked up): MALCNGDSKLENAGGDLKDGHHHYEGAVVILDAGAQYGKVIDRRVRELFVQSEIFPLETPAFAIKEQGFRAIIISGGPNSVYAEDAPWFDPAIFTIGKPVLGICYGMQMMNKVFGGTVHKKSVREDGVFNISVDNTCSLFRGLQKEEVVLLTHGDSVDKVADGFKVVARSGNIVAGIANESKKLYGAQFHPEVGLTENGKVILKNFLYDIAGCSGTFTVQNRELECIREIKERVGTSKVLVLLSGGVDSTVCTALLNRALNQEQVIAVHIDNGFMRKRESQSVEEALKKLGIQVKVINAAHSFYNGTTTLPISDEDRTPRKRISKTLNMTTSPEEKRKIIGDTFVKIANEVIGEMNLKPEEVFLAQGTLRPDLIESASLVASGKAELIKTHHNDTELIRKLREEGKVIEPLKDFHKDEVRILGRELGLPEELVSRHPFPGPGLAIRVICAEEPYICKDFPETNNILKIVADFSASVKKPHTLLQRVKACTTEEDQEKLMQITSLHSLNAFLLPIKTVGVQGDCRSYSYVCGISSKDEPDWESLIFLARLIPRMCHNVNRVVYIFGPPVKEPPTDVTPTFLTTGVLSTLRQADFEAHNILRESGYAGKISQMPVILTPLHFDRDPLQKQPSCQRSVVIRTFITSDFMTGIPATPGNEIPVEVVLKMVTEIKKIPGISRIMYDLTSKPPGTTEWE
Sequence of UniProt O15357 (O15357 whole entry, looked up): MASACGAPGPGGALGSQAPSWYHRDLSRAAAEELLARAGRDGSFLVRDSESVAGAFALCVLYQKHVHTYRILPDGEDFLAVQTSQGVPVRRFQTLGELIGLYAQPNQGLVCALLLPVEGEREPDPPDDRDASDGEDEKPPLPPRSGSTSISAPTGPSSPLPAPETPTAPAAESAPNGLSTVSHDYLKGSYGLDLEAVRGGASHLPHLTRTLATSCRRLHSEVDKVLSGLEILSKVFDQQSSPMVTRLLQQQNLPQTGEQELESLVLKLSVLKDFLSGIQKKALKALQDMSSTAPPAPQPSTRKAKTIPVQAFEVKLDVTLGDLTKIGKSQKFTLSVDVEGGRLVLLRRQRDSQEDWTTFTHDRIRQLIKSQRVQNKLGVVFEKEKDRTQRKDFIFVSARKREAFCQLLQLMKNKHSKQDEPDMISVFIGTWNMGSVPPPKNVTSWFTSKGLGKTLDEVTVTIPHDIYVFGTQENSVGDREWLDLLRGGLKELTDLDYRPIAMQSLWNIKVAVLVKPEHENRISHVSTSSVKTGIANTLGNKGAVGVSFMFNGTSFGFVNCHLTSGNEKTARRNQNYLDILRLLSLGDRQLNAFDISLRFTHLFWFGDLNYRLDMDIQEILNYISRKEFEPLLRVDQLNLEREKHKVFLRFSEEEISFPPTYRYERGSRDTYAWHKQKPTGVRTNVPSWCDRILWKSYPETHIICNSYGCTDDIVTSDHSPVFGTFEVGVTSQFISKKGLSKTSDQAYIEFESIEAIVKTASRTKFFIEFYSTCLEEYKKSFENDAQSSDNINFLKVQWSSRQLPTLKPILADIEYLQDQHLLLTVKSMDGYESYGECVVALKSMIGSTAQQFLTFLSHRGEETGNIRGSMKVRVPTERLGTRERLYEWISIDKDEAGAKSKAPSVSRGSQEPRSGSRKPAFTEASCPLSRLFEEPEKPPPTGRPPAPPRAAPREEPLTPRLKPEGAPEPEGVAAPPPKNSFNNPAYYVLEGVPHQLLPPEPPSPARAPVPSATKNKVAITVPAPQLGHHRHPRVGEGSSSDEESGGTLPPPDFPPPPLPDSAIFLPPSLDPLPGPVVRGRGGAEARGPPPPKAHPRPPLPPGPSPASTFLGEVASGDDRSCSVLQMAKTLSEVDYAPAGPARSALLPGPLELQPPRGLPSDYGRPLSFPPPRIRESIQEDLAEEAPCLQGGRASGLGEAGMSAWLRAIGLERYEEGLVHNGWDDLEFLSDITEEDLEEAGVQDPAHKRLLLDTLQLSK
Sequence of UniProt Q07666 (Q07666 whole entry, looked up): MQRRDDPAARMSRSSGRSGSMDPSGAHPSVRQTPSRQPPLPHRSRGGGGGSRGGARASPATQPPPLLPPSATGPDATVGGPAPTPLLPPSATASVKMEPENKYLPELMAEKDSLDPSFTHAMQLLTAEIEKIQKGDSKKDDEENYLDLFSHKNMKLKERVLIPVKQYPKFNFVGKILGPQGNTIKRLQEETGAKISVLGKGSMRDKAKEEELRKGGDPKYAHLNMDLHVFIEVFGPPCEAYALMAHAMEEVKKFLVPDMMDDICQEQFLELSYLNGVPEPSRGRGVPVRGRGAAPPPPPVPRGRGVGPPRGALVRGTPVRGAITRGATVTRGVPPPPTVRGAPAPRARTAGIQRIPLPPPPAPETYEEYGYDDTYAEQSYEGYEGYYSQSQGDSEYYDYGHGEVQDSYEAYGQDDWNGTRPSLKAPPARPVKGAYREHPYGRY
Sequence of UniProt Q75QN2 (Q75QN2 whole entry, looked up): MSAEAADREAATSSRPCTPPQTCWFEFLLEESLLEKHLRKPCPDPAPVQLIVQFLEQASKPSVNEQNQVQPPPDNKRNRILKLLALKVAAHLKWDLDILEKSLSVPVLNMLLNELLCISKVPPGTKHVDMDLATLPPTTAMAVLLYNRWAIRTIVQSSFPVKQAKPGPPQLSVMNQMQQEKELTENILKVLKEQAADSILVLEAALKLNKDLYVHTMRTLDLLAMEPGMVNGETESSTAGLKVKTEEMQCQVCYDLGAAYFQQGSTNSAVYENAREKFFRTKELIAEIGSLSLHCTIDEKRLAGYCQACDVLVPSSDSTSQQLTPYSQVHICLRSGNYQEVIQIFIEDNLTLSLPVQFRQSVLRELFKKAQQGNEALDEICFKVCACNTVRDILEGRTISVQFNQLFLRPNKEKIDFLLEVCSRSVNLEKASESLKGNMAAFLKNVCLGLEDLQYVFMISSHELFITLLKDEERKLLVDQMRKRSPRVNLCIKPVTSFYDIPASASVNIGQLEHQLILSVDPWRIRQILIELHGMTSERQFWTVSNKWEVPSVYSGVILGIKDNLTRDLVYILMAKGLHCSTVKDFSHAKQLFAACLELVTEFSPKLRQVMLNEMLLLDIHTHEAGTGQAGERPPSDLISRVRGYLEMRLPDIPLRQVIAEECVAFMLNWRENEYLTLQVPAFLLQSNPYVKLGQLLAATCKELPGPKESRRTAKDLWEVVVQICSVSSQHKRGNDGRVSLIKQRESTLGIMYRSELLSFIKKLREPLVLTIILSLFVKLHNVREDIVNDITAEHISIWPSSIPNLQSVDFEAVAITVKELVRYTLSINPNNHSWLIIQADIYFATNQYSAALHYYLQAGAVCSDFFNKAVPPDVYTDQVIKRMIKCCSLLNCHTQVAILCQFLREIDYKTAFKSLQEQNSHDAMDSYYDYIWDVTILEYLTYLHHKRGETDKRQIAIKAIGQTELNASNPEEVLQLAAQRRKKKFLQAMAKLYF

| Target | log2 fold change (erlotinib) | log2 fold change [1] | log2 fold change [2] | log2 fold change [3] | log2 fold change [4] | log2 fold change [5] | log2 fold change [6] | log2 fold change [7] | log2 fold change [8] | log2 fold change (IRAK-1-4 Inhibitor I) | log2 fold change (ibrutinib) | log2 fold change [9] | log2 fold change (ralimetinib) | log2 fold change [10] | log2 fold change [11] | log2 fold change [12] | log2 fold change [13] | log2 fold change [14] | log2 fold change [15] | log2 fold change [16] |
| --- | --- | --- | --- | --- | --- | --- | --- | --- | --- | --- | --- | --- | --- | --- | --- | --- | --- | --- | --- | --- |
| GMPS (UniProt P49915) | 0.014 | -0.025 | 0.004 | 0.029 | -0.013 | -0.007 | -0.009 | -0.003 | 0.017 | -0.004 | -0.034 | 0.003 | 0.009 | 0.013 | 0.006 | -0.032 | 0.025 | -0.024 | 0.015 | 0.02 |
| INPPL1 (UniProt O15357) | -0.01 | -0.034 | -0.018 | -0.052 | -0.006 | -0.02 | -0.051 | -0.021 | 0.003 | -0.034 | 0.012 | 0.02 | 0.049 | -0.013 | 0.004 | 0.011 | -0.005 | -0.001 | 0.034 | 0.014 |
| KHDRBS1 (UniProt Q07666) | -0.013 | 0.001 | -0.035 | 0.009 | -0.038 | 0.006 | -0.016 | 0.026 | 0.037 | -0.013 | 0.023 | -0.517 (active) | -0.021 | -0.009 | 0.016 | 0.023 | 0.007 | -0.026 | 0 | 0.044 |
| INTS7 (UniProt Q9NVH2) | 0.076 | -0.183 | -0.01 | 0.041 | 0.441 (active) | -0.044 | 0.026 | -0.019 | 0.035 | 0 | 0.012 | 0.061 | 0.083 | -0.024 | 0.023 | 0.023 | -0.09 | 0.543 (active) | 0.007 | 0.039 |
| GTF2I (UniProt P78347) | -0.005 | 0.016 | -0.02 | 0.018 | 0.008 | -0.003 | -0.034 | -0.002 | -0.031 | -0.007 | -0.004 | -0.002 | 0.007 | -0.004 | 0.012 | -0.007 | 0.005 | -0.027 | 0.033 | -0.001 |
| INTS8 (UniProt Q75QN2) | -0.002 | 0.043 | -0.051 | 0.02 | -0.048 | 0.037 | -0.004 | 0.066 | -0.035 | 0.015 | 0.024 | 0.028 | 0.058 | -0.028 | 0.009 | -0.021 | -0.179 | 0.023 | -0.033 | 0.031 |
| KARS1 (UniProt Q15046) | -0.015 | 0.002 | -0.04 | -0.016 | -0.005 | 0.004 | -0.021 | -0.006 | -0.021 | -0.017 | 0.009 | 0.012 | 0.016 | 0.018 | 0.001 | -0.011 | 0.024 | -0.014 | 0.015 | 0.029 |
| HAUS4 (UniProt Q9H6D7) | 0.012 | -0.029 | -0.036 | 0.064 | -0.003 | 0.015 | -0.015 | -0.025 | -0.007 | -0.016 | 0.04 | -0.033 | 0.003 | 0.01 | -0.004 | 0.006 | -0.016 | -0.008 | 0.057 | -0.01 |
